Measurements published in PMC7862700, “An all-to-all approach to the identification of sequence-specific readers for epigenetic DNA modifications on cytosine”.

Columns and labels:
Assay in all cases: DAPPL (digital affinity profiling via proximity ligation, sequencing); 10 mM Tris-HCl pH 7.5, 50 mM NaCl, 1 mM DTT, 4% glycerol, room temperature, 30 min; GST-TFs on glutathione beads, 16-mer random dsDNA library, 0.1% formaldehyde crosslink after washing; high values mean tight binding
Conditions in all cases: protein: recombinant; tags: N-terminal GST; dsDNA, one strand shown
ERF = biological target: T1, ERF (Homo sapiens, UniProt P50548 1-548)
T1 sequence: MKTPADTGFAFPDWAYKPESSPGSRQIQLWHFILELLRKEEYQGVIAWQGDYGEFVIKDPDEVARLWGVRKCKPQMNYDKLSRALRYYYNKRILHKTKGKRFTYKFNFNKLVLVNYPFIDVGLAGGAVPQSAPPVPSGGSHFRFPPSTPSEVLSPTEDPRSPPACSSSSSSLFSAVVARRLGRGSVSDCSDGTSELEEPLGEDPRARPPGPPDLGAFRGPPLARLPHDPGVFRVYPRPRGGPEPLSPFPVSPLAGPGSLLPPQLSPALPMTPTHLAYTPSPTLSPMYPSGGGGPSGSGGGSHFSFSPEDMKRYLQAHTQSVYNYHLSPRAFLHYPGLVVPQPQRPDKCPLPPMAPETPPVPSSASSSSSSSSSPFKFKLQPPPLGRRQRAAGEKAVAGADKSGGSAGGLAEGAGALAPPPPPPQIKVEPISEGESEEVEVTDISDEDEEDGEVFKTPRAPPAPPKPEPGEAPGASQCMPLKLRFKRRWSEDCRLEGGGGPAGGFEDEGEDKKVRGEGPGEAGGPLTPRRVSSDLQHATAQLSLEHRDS
Summary of the method: (§1)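 Binding signal is defined as a hexamer's read frequency for one factor over its frequency for the tag-only sample. To obtain reads, GST-fused human transcription factors were expressed in yeast, captured on glutathione beads, barcoded with DNA and pooled with that sample. Pools met 200 nmole of a 16-mer random double-stranded DNA library in Tris/NaCl/DTT/glycerol buffer for 30 min at room temperature before washing, 0.1% formaldehyde crosslinking, proximity ligation (BsaI/T4 ligase, 1 h, 37 °C), PCR and Illumina NextSeq500 sequencing.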

ETV3L = biological target: T2, ETV3L (Homo sapiens, UniProt Q6ZN32 1-361)
T2 sequence: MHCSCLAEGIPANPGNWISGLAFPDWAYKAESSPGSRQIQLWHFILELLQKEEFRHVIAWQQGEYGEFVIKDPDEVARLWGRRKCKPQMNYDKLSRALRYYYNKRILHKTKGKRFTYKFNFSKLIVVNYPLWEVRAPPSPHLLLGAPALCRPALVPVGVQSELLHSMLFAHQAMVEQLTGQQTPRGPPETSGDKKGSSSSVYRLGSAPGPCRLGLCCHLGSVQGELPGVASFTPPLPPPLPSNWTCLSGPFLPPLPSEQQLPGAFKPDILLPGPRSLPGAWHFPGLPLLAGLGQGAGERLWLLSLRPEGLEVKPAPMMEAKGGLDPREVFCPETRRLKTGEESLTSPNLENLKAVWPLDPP
Summary of the method: as §1

ETS2 = biological target: T3, ETS2 (Homo sapiens, UniProt P15036 1-469)
T3 sequence: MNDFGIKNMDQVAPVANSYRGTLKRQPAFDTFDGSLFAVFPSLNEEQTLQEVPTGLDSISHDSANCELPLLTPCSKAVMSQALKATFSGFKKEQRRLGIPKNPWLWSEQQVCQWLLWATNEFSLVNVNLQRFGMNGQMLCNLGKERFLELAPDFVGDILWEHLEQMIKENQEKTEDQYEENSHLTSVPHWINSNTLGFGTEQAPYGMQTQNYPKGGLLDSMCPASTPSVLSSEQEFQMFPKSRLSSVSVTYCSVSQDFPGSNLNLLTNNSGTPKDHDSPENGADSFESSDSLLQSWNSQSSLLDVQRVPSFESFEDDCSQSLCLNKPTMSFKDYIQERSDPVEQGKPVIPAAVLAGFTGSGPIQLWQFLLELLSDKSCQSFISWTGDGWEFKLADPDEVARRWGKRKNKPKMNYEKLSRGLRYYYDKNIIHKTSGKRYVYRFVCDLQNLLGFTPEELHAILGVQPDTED
Summary of the method: as §1

SPDEF = biological target: T4, SPDEF (Homo sapiens, UniProt O95238 1-335)
T4 sequence: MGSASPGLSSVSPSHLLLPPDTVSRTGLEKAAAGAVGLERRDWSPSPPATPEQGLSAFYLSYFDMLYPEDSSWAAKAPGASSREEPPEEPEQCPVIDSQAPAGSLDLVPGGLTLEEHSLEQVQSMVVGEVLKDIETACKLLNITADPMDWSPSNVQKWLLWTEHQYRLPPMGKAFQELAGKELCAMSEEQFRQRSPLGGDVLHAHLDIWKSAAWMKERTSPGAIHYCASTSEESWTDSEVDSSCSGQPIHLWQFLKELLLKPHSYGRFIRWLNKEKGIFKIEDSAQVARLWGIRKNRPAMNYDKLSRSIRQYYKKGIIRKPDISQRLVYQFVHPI
Summary of the method: as §1

ETV7 = biological target: T5, ETV7 (Homo sapiens, UniProt Q9Y603 1-341)
T5 sequence: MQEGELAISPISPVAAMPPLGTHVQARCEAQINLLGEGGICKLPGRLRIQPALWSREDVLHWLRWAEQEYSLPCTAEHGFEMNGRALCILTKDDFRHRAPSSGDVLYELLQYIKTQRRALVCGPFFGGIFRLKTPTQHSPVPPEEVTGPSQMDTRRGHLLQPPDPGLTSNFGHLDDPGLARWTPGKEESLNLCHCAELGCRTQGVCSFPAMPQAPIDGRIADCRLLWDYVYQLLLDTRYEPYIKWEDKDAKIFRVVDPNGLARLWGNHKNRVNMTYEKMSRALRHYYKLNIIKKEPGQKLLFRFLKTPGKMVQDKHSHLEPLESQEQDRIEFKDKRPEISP
Summary of the method: as §1

ELF5 = biological target: T6, ELF5 (Homo sapiens, UniProt Q9UKW6-2 1-255)
T6 sequence: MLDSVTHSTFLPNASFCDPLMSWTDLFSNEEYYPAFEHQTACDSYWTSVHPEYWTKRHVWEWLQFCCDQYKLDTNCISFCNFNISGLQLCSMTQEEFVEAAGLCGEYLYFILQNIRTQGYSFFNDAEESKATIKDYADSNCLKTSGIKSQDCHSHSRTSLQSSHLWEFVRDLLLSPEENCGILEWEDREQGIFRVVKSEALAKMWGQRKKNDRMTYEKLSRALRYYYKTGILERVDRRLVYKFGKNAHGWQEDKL
Summary of the method: as §1

ETV3 = biological target: T7, ETV3 (Homo sapiens, UniProt P41162-2 1-143)
T7 sequence: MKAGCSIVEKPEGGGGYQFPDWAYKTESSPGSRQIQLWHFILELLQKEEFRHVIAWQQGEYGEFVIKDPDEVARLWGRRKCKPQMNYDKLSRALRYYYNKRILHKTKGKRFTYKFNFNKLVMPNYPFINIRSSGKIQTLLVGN
Summary of the method: as §1

ETV6 = ETV6 (Homo sapiens, UniProt P41212 1-452)
Sequence of ETV6 (P41212 whole entry): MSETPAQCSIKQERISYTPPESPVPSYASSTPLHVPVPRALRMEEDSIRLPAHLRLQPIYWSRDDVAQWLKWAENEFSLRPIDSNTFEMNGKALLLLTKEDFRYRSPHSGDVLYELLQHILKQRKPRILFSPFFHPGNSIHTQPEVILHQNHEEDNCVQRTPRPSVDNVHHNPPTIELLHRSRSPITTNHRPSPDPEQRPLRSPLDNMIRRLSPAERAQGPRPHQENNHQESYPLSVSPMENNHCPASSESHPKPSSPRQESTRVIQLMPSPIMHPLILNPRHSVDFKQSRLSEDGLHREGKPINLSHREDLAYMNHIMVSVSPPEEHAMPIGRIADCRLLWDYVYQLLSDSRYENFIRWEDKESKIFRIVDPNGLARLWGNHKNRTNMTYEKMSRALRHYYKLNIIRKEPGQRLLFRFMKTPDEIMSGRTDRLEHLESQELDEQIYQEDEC
Summary of the method: as §1

Sequence	binding signal (ERF)	binding signal (ETV3L)	binding signal (ETS2)	binding signal (SPDEF)	binding signal (ETV7)	binding signal (ELF5)	binding signal (ETV3)	binding signal (ETV6)
GCACTC	1.39 fold enrichment (6-mer frequency, TF over GST control)	1.33 fold enrichment (6-mer frequency, TF over GST control)	1.23 fold enrichment (6-mer frequency, TF over GST control)	1.22 fold enrichment (6-mer frequency, TF over GST control)	1.28 fold enrichment (6-mer frequency, TF over GST control)	1.27 fold enrichment (6-mer frequency, TF over GST control)	1.28 fold enrichment (6-mer frequency, TF over GST control)	1.34 fold enrichment (6-mer frequency, TF over GST control)
CCTCGG	1.23 fold enrichment (6-mer frequency, TF over GST control)	1.23 fold enrichment (6-mer frequency, TF over GST control)	1.23 fold enrichment (6-mer frequency, TF over GST control)	1.04 fold enrichment (6-mer frequency, TF over GST control)	1.11 fold enrichment (6-mer frequency, TF over GST control)	1.2 fold enrichment (6-mer frequency, TF over GST control)	1.05 fold enrichment (6-mer frequency, TF over GST control)	1.24 fold enrichment (6-mer frequency, TF over GST control)
TGTAGC	1.32 fold enrichment (6-mer frequency, TF over GST control)	1.13 fold enrichment (6-mer frequency, TF over GST control)	1.12 fold enrichment (6-mer frequency, TF over GST control)	1.2 fold enrichment (6-mer frequency, TF over GST control)	1.12 fold enrichment (6-mer frequency, TF over GST control)	1.14 fold enrichment (6-mer frequency, TF over GST control)	1.22 fold enrichment (6-mer frequency, TF over GST control)	1.12 fold enrichment (6-mer frequency, TF over GST control)
GTGTTC	1.19 fold enrichment (6-mer frequency, TF over GST control)	1.14 fold enrichment (6-mer frequency, TF over GST control)	1.17 fold enrichment (6-mer frequency, TF over GST control)	1.34 fold enrichment (6-mer frequency, TF over GST control)	1.11 fold enrichment (6-mer frequency, TF over GST control)	1.34 fold enrichment (6-mer frequency, TF over GST control)	1.05 fold enrichment (6-mer frequency, TF over GST control)	1.09 fold enrichment (6-mer frequency, TF over GST control)
ACTCGA	1.33 fold enrichment (6-mer frequency, TF over GST control)	1.3 fold enrichment (6-mer frequency, TF over GST control)	1.33 fold enrichment (6-mer frequency, TF over GST control)	1.29 fold enrichment (6-mer frequency, TF over GST control)	1.28 fold enrichment (6-mer frequency, TF over GST control)	1.22 fold enrichment (6-mer frequency, TF over GST control)	1.27 fold enrichment (6-mer frequency, TF over GST control)	1.27 fold enrichment (6-mer frequency, TF over GST control)
TGGACA	1.08 fold enrichment (6-mer frequency, TF over GST control)	1.06 fold enrichment (6-mer frequency, TF over GST control)	1.12 fold enrichment (6-mer frequency, TF over GST control)	1.04 fold enrichment (6-mer frequency, TF over GST control)	1.06 fold enrichment (6-mer frequency, TF over GST control)	1.02 fold enrichment (6-mer frequency, TF over GST control)	1.06 fold enrichment (6-mer frequency, TF over GST control)	1.09 fold enrichment (6-mer frequency, TF over GST control)
TAGAAT	1.17 fold enrichment (6-mer frequency, TF over GST control)	1.09 fold enrichment (6-mer frequency, TF over GST control)	1.06 fold enrichment (6-mer frequency, TF over GST control)	1.07 fold enrichment (6-mer frequency, TF over GST control)	1.13 fold enrichment (6-mer frequency, TF over GST control)	1.08 fold enrichment (6-mer frequency, TF over GST control)	1.05 fold enrichment (6-mer frequency, TF over GST control)	1.15 fold enrichment (6-mer frequency, TF over GST control)
